Source: PubChem BioAssay (The Scripps Research Institute Molecular Screening Center)
An excerpt weighted towards active compounds, which were near 3.5% of everything screened.
TEAD-YAP inh – TEAD-YAP interaction inhibition, primary screen, TEAD-YAP interaction inhibitor project, luminescence, HEK-TIYL cells; TEAD-Gal4/YAP UAS-luciferase luminescence; inhibition, % at 9.12 µM; actives 1.4% (n = 640,000); AID 1259422, 2018; in the data active means inhibition above about 32%;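 further: 0% = median of test compound wells and 100% = reference inhibitor wells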
MITF primary – MITF inhibitors, primary screen, biochemical, AlphaScreen, human | Microphthalmia-associated transcription factor (Homo sapiens), O75030 | AlphaScreen MITF homodimerization, bead proximity signal | inhibition, % at 2.6 µM | actives 0.91% (n = 650,000) | AID 1259374, 2018; in the data active means inhibition above about 50%;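 further: 0% = vehicle wells with protein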
GPR151 ag – activators of human GPR151, primary screen, cell-based, PathHunter beta-arrestin, luminescence. G-protein coupled receptor 151 (Homo sapiens), Q8TDV0. PathHunter beta-arrestin GPR151 cells. activation, % at 11.2 µM. actives 1% (n = 650,000); in the data active means activation above about 4.9%;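 further: 0% = median of compound wells and 100% = cells with positive control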
Target sequence (Q8TDV0 whole entry, looked up): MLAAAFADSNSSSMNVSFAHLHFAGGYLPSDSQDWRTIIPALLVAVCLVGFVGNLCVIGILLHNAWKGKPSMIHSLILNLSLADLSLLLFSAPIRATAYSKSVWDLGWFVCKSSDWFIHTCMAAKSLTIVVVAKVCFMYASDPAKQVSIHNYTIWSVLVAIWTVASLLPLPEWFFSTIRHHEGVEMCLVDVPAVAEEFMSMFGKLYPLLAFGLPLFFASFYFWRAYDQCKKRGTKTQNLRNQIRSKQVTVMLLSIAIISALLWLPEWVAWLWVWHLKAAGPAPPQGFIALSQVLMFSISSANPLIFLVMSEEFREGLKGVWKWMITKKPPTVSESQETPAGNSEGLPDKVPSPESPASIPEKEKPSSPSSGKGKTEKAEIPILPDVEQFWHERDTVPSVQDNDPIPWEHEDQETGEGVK
FBW7 act – FBW7 E3 ligase activators, primary screen, biochemical, AlphaScreen, human. AlphaScreen FBW7–phospho-cyclin E peptide binding, activator screen. normalized activity (activation), % at 26.1 µM. actives 0.13% (n = 650,000). AID 1259310, 2017; in the data active means normalized activity above about 1.9%;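 further: purified mutant Fbw7 with reduced substrate affinity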
* hit, by the source's call.

O=[N+]([O-])c1ccc(-c2nc(C=Nc3ccc(Br)cc3Br)c(O)o2)cc1 was read as TEAD-YAP inh -6.7, MITF primary -2.5, GPR151 ag -1.4 and FBW7 act 0.0.
`CC(C)CC1C(=O)Nc2cc(S(C)(=O)=O)ccc2N1C(=O)Cc1ccccc1` (configuration not stated) gave TEAD-YAP inh -3.5, MITF primary 7.9, GPR151 ag -1.2 and FBW7 act 0.1.
For CCN(CC)C(=O)CSc1nc2n[nH]c(C)c2c(=N)n1-c1ccc(OC)cc1 the results were TEAD-YAP inh -7.7, MITF primary 10.2, GPR151 ag 2.1 and FBW7 act 0.1.
Cc1ccc(CN(Cc2ccco2)C(=S)Nc2ccc(Oc3ccccc3)cc2)cc1 was read as TEAD-YAP inh -1.9, MITF primary 15.0, GPR151 ag 2.7 and FBW7 act 0.1.
Screening Cc1ncn(-c2ccc(Nc3ncc(C)c(Nc4ccccc4C(N)=O)n3)cc2)n1 returned TEAD-YAP inh 87.5*, MITF primary 7.1, GPR151 ag -0.4 and FBW7 act 1.2.
O=C1CN(c2ccc(S(=O)(=O)N3CCCC3)cn2)CCN1 was read as TEAD-YAP inh 4.7, MITF primary -9.2, GPR151 ag 0.9 and FBW7 act -0.1.
Screening CS(=O)(=O)N1CCN(C(=S)NCc2ccc(F)cc2)CC1 returned TEAD-YAP inh 4.1, MITF primary 5.5, GPR151 ag -0.6 and FBW7 act 0.1.
Screening COC(=O)c1ccc(CSc2nc(C)cc(=O)[nH]2)cc1 returned TEAD-YAP inh 4.2, MITF primary -8.8, GPR151 ag -0.5 and FBW7 act -0.1.
For Cc1cc(N2CCOCC2)nc(Nc2ccc(NC(=O)COc3ccccc3)cc2)n1 the results were TEAD-YAP inh 80.8*, MITF primary -9.0, GPR151 ag 4.9 and FBW7 act -0.1.
Screening O=c1[nH]c2sc3c(c2c(=O)n1-c1ccccc1)CCCC3 returned TEAD-YAP inh 6.5, MITF primary 2.7, GPR151 ag -0.1 and FBW7 act 0.1.
Screening COc1ccc(C2Oc3c(cccc3OC)C=C2[N+](=O)[O-])cc1OC (configuration not stated) returned TEAD-YAP inh 42.9*, MITF primary 13.7, GPR151 ag -2.3 and FBW7 act 0.4.
`Cc1cc(N2CCN(c3nc4ccccc4s3)CC2)n2ncnc2n1` gave TEAD-YAP inh 50.8*, MITF primary -20.3, GPR151 ag 1.3 and FBW7 act 0.0.
Screening O=C(/C=C/c1ccc(O)c(O)c1)c1ccc(O[C@@H]2O[C@H](CO)[C@@H](O)[C@H](O)[C@H]2O)c(O)c1O returned TEAD-YAP inh 2.1, MITF primary 56.1*, GPR151 ag 3.1 and FBW7 act -0.2.
Screening O=C(CSc1nc2cc(C(=O)NCc3ccccc3Cl)ccc2c(=O)n1Cc1ccccc1)c1ccccc1 returned TEAD-YAP inh 6.3, MITF primary -8.8, GPR151 ag -1.1 and FBW7 act -0.1.
`Cc1cccc(OCC(=O)Nc2ccc(F)c([N+](=O)[O-])c2)c1` gave TEAD-YAP inh 32.0*, MITF primary 1.1, GPR151 ag 0.5 and FBW7 act -0.3.
`COc1cccc(NC(=S)NC(=O)/C=C/c2ccco2)c1` gave TEAD-YAP inh -1.3, MITF primary 12.8, GPR151 ag 0.6 and FBW7 act 0.0.
c1ccc(-c2cnc3ccc(NCc4ccc5c(c4)OCO5)nn23)cc1 was read as TEAD-YAP inh 3.7, MITF primary 2.2, GPR151 ag 0.2 and FBW7 act -0.3.
`CCOc1ccc(NC(=O)c2cccc(O)c2)cc1` gave TEAD-YAP inh 80.4*, MITF primary 6.6, GPR151 ag -5.7 and FBW7 act 0.0.
COc1cccc(/C=N/Nc2ncnc(N)c2[N+](=O)[O-])c1OC was read as TEAD-YAP inh 46.1*, MITF primary 18.4, GPR151 ag -6.0 and FBW7 act -0.2.
`Cc1nc(NC(=S)NC(=O)c2ccccc2)sc1C(C)(C)C` gave TEAD-YAP inh 36.6*, MITF primary -2.6, GPR151 ag -0.2 and FBW7 act -0.2.
For CN(c1ccccc1C(=O)Nc1ccccc1Cl)S(C)(=O)=O the results were TEAD-YAP inh -2.5, MITF primary 11.5, GPR151 ag -1.3 and FBW7 act 0.0.
For O=C(NCc1nc(-c2ccccc2)no1)c1ccccc1Cl the results were TEAD-YAP inh -9.2, MITF primary 1.1, GPR151 ag -0.3 and FBW7 act -0.1.
For COc1ccc(NC(=O)CNS(=O)(=O)c2cccc3nonc23)cc1Cl the results were TEAD-YAP inh 6.2, MITF primary 6.2, GPR151 ag 0.0 and FBW7 act 0.0.
COc1cc(CNC(=O)CC[C@H]2CN(Cc3ccccc3)CC[C@H]2N(C)C)cc(OC)c1 was read as TEAD-YAP inh 2.1, MITF primary -6.4, GPR151 ag 1.1 and FBW7 act 0.0.
`c1ccc(-c2csc3ncnc(NCc4ccco4)c23)cc1` gave TEAD-YAP inh 33.7*, MITF primary 16.4, GPR151 ag 2.2 and FBW7 act -0.1.
`Cc1cc(NC(=O)C23CCC(CC2)C3)n[nH]1` gave TEAD-YAP inh -0.3, MITF primary 2.6, GPR151 ag 1.7 and FBW7 act -0.1.
Screening Cc1ccc(/C=C2/SC(=S)N(CCCCCC(=O)O)C2=O)o1 returned TEAD-YAP inh 38.7*, MITF primary 39.8, GPR151 ag 2.3 and FBW7 act -0.3.
Screening Cc1ccc(C(=O)NC2CCCCCC2)cc1 returned TEAD-YAP inh 49.2*, MITF primary -7.5, GPR151 ag -4.0 and FBW7 act 0.0.
`Cc1noc(C)c1S(=O)(=O)N1CCC(c2[nH]ncc2-c2ccccc2)CC1` gave TEAD-YAP inh -3.4, MITF primary 13.6, GPR151 ag 1.1 and FBW7 act 0.0.
CC1=C(C(=O)OCc2ccc3c(c2)OCO3)C(c2ccccc2OC(C)C)NC(=O)N1 (configuration not stated) was read as TEAD-YAP inh -9.0, MITF primary 11.6, GPR151 ag -0.2 and FBW7 act 1.1.
`COc1ccccc1OCCC(=O)OCc1csc(-c2ccccc2)n1` gave TEAD-YAP inh -3.5, MITF primary 5.6, GPR151 ag -1.9 and FBW7 act 0.7.
`Cc1[nH]nc2c1C(c1ccccc1)NC2=O` (configuration not stated) gave TEAD-YAP inh 4.2, MITF primary 11.5, GPR151 ag 0.1 and FBW7 act 0.3.
